Reference: PubChem BioAssay AID1159580 (chemical genetic matrix, 2015)
Where “and” joins values, the source holds several entries; their conditions need not be identical. Equal values may be shown once. Out of some 5,500 compounds screened, about 2,000 (36%) were called active. Another 18% or so got no clear call; they are omitted. Rule as the data show it: active = normalized growth mostly below about 0.91 (no sharp cut-off); inconclusive = no clear call, values can overlap the other calls; inactive = mostly above about 0.92. This is one part of the list.

Test: chemical genetic growth profiling, strain panel (AID 1159580);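 also: tested at 20 µM; growth read once vehicle control cultures reached saturation at 30 °C; 1 = growth at the plate median or of vehicle wells; lower values mean less growth of the strain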
Conditions: growth OD

Measured: normalized growth

CC(C[N+](C)(C)C)OC(N)=O (centres undefined)
inactive: S. cerevisiae deletion strains, locus YJR066W, strain TOR1, hits give low values 0.993 | S. cerevisiae deletion strains, locus YKL009W, strain mrt4, hits give low values 0.934 | S. cerevisiae deletion strains, locus YKL068W, hits give low values 0.991 | S. cerevisiae deletion strains, locus YKL085W, strain MDH1 (second series), hits give low values 0.996 | S. cerevisiae deletion strains, locus YKL085W, strain MDH1, hits give low values 0.996 | S. cerevisiae deletion strains, locus YKL160W, strain elf1, hits give low values 1.01 | S. cerevisiae deletion strains, locus YKL190W, strain CNB1, hits give low values 1 | S. cerevisiae deletion strains, locus YKR001C, strain vps1, hits give low values 0.96 | S. cerevisiae deletion strains, locus YKR026C, strain gcn3, hits give low values 1.02 | S. cerevisiae deletion strains, locus YKR091W, strain srl3, hits give low values 1.02 | S. cerevisiae deletion strains, locus YLL001W, strain dnm1, hits give low values 1.03 | S. cerevisiae deletion strains, locus YLL026W, hits give low values 1.01 | S. cerevisiae deletion strains, locus YLL041C, strain sdh2, hits give low values 1.04 | S. cerevisiae deletion strains, locus YLR027C, strain aat2, hits give low values 1.03 | S. cerevisiae deletion strains, locus YLR039C, strain RIC1, hits give low values 0.952 | S. cerevisiae deletion strains, locus YLR058C, strain SHM2, hits give low values 0.991 | S. cerevisiae deletion strains, locus YLR102C, strain apc9, hits give low values 0.983 | S. cerevisiae deletion strains, locus YLR113W, strain HOG1, hits give low values 0.957 | S. cerevisiae deletion strains, locus YLR221C, strain rsa3, hits give low values 1.04 | S. cerevisiae deletion strains, locus YLR258W, strain gsy2, hits give low values 1.04 | S. cerevisiae deletion strains, locus YLR262C, strain YPT6 (second series), hits give low values 1.02 | S. cerevisiae deletion strains, locus YLR262C, strain YPT6, hits give low values 0.939 | S. cerevisiae deletion strains, locus YLR268W, strain sec22, hits give low values 0.973 | S. cerevisiae deletion strains, locus YLR320W, strain mms22, hits give low values 1.03 | S. cerevisiae deletion strains, locus YLR330W, strain CHS5, hits give low values 0.994 | S. cerevisiae deletion strains, locus YLR342W, strain FKS1 (second series), hits give low values 1.06 | S. cerevisiae deletion strains, locus YLR342W, strain FKS1, hits give low values 1.02 | S. cerevisiae deletion strains, locus YLR357W, strain rsc2, hits give low values 1.02 | S. cerevisiae deletion strains, locus YLR370C, strain arc18, hits give low values 1.03 | S. cerevisiae deletion strains, locus YLR371W, strain rom2, hits give low values 0.976 | S. cerevisiae deletion strains, locus YLR384C, strain iki3, hits give low values 1.03 | S. cerevisiae deletion strains, locus YLR418C, strain cdc73, hits give low values 0.953 | S. cerevisiae deletion strains, locus YML016C, strain PPZ1, hits give low values 0.995 | S. cerevisiae deletion strains, locus YML032C, strain rad52, hits give low values 0.983 | S. cerevisiae deletion strains, locus YML120C, strain ndi1, hits give low values 1.03 | S. cerevisiae deletion strains, locus YML124C, strain tub3, hits give low values 0.986 | S. cerevisiae deletion strains, locus YMR058W, strain fet3, hits give low values 1.03 | S. cerevisiae deletion strains, locus YMR078C, strain ctf18, hits give low values 0.97 | S. cerevisiae deletion strains, locus YMR125W, strain sto1, hits give low values 1.05 | S. cerevisiae deletion strains, locus YMR129W, hits give low values 1.03 | S. cerevisiae deletion strains, locus YMR205C, strain PFK2, hits give low values 0.998 | S. cerevisiae deletion strains, locus YMR223W, strain ubp8, hits give low values 0.987 | S. cerevisiae deletion strains, locus YMR231W, strain pep5, hits give low values 1.02 | S. cerevisiae deletion strains, locus YMR307W, strain GAS1, hits give low values 1.09 | S. cerevisiae deletion strains, locus YNL067W, strain RPL9B, hits give low values 0.98 | S. cerevisiae deletion strains, locus YNL071W, strain lat1, hits give low values 1.01 | S. cerevisiae deletion strains, locus YNL128W, strain TEP1, hits give low values 0.975 and 0.99 | S. cerevisiae deletion strains, locus YNL153C, strain GIM3, hits give low values 0.995 | S. cerevisiae deletion strains, locus YNL175C, strain NOP13, hits give low values 0.997 | S. cerevisiae deletion strains, locus YNL183C, strain NPR1, hits give low values 0.96 | S. cerevisiae deletion strains, locus YNL197C, strain WHI3, hits give low values 1 | S. cerevisiae deletion strains, locus YNL209W, strain ssb2, hits give low values 1.03 | S. cerevisiae deletion strains, locus YNL224C, strain SQS1, hits give low values 0.995 | S. cerevisiae deletion strains, locus YNL233W, strain BNI4, hits give low values 0.999 | S. cerevisiae deletion strains, locus YNL248C, strain rpa49, hits give low values 1.01 | S. cerevisiae deletion strains, locus YNL250W, strain rad50, hits give low values 1 | S. cerevisiae deletion strains, locus YNL271C, strain bni1, hits give low values 0.973 | S. cerevisiae deletion strains, locus YNL298W, strain CLA4, hits give low values 0.976 | S. cerevisiae deletion strains, locus YNL307C, strain MCK1, hits give low values 0.97 | S. cerevisiae deletion strains, locus YNL322C, strain KRE1 (second series), hits give low values 1.01 | S. cerevisiae deletion strains, locus YNL322C, strain KRE1, hits give low values 0.992 | S. cerevisiae deletion strains, locus YNR049C, strain mso1, hits give low values 1.01 | S. cerevisiae deletion strains, locus YNR052C, strain pop2, hits give low values 0.982 | S. cerevisiae deletion strains, locus YOL006C, strain TOP1, hits give low values 1.02 | S. cerevisiae deletion strains, locus YOL012C, strain htz1 0.744 | S. cerevisiae deletion strains, locus YOL147C, strain pex11, hits give low values 0.987 | S. cerevisiae deletion strains, locus YOR001W, strain rrp6, hits give low values 1.03 | S. cerevisiae deletion strains, locus YOR061W, strain CKA2, hits give low values 0.99 | S. cerevisiae deletion strains, locus YOR069W, strain VPS5, hits give low values 0.987 | S. cerevisiae deletion strains, locus YOR070C, strain gyp1, hits give low values 1.03 | S. cerevisiae deletion strains, locus YOR080W, strain dia2, hits give low values 1.04 | S. cerevisiae deletion strains, locus YOR083W, strain WHI5 (second series), hits give low values 0.996 | S. cerevisiae deletion strains, locus YOR083W, strain WHI5, hits give low values 0.976 | S. cerevisiae deletion strains, locus YOR106W, strain vam3, hits give low values 1.05 | S. cerevisiae deletion strains, locus YOR136W, strain idh2, hits give low values 0.968 | S. cerevisiae deletion strains, locus YOR144C, strain elg1, hits give low values 0.985 | S. cerevisiae deletion strains, locus YOR184W, strain ser1, hits give low values 0.976 | S. cerevisiae deletion strains, locus YOR231W, strain MKK1, hits give low values 0.979 | S. cerevisiae deletion strains, locus YOR265W, strain rbl2, hits give low values 1.02 | S. cerevisiae deletion strains, locus YOR270C, strain vph1, hits give low values 1.05 | S. cerevisiae deletion strains, locus YOR290C, strain snf2, hits give low values 1.02 | S. cerevisiae deletion strains, locus YOR316C, strain cot1, hits give low values 0.977 | S. cerevisiae deletion strains, locus YPL051W, strain arl3, hits give low values 1.02 | S. cerevisiae deletion strains, locus YPL055C, strain LGE1, hits give low values 0.998 | S. cerevisiae deletion strains, locus YPL078C, strain atp4, hits give low values 1.02 | S. cerevisiae deletion strains, locus YPL106C, strain sse1, hits give low values 1.06 | S. cerevisiae deletion strains, locus YPL240C, strain hsp82, hits give low values 1.02 | S. cerevisiae deletion strains, locus YPL256C, strain CLN2, hits give low values 0.976 | S. cerevisiae deletion strains, locus YPR119W, strain clb2, hits give low values 0.985 | S. cerevisiae deletion strains, locus YPR141C, strain kar3, hits give low values 0.986 | S. cerevisiae deletion strains, locus YPR163C, strain tif3, hits give low values 0.979 | S. cerevisiae deletion strains, locus YPR167C, strain met16, hits give low values 0.98 | S. cerevisiae deletion strains, strain wtn01, hits give low values 1 | S. cerevisiae strains, strain wild type, hits give low values 0.994
